Rab9 promoter act – activates the Rab9 promoter; Huh7 Rab9 promoter-luciferase reporter, luminescence, 24 h; Potency, µM (highest dose often 9.22 µM), inactives show top-dose activation, negative = inhibition, actives largely listed as activators; actives 2.8% (n = 320,000); also: % of control where 0% means no effect; nearly all actives have a fitted effect of over 60% in size
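Cell-based reporter: Huh7 stable for Rab9 promoter-driven luciferase, plated in reduced-serum medium with 10% FBS at 1500 cells/well, compound-treated 24 h at 37 °C, luminescence read after 10 min reagent.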
ELG1 genotoxic – genotoxicity induction in ELG1-luciferase HEK293T cells; actives 1.3% (n = 330,000); HEK293T ELG1-luciferase reporter, luminescence, 16 h; Potency, µM (titrated, usually from 46 µM), for inactives: at the highest dose activity change, positive = activation, usual class: activators; also: % of control where 0% means no effect; nearly all actives have a fitted effect of over 60% in size
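Screening used a luciferase reporter fused to human ELG1 in HEK293T cells. Luminescence was read on a CCD plate imager after 16 hr exposure and 30 min ONE-Glo incubation.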
NPC1 promoter act – activates the NPC1 promoter; Huh7 NPC1 promoter luciferase reporter, 24 h; Potency, µM (highest dose often 9.22 µM), for the others: at the top dose activation, hits mostly activators; actives 2.4% (n = 320,000); also: % of control where 0% means no effect; nearly all actives have a fitted effect of over 60% in size
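Readout is luciferase luminescence, reflecting NPC1 promoter activation in stably transfected Huh7 cells after 24 h compound exposure at 37 °C in reduced-serum medium with 10% FBS.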
FLuc modulator – firefly luciferase modulation, counter-screen for miR-21 project; AID 588342; actives 6.9% (n = 360,000); P08659; Potency, µM (series often up to 57.5 µM), for inactives: at the top dose activity change, negative = inhibition, actives largely listed as inhibitors; purified FLuc, Km substrates, luminescence inhibition;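 also: plate controls were vehicle for no effect and reference inhibitor for full effect; nearly all actives have a fitted effect of over 55% in size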
Target sequence (P08659 whole entry, looked up): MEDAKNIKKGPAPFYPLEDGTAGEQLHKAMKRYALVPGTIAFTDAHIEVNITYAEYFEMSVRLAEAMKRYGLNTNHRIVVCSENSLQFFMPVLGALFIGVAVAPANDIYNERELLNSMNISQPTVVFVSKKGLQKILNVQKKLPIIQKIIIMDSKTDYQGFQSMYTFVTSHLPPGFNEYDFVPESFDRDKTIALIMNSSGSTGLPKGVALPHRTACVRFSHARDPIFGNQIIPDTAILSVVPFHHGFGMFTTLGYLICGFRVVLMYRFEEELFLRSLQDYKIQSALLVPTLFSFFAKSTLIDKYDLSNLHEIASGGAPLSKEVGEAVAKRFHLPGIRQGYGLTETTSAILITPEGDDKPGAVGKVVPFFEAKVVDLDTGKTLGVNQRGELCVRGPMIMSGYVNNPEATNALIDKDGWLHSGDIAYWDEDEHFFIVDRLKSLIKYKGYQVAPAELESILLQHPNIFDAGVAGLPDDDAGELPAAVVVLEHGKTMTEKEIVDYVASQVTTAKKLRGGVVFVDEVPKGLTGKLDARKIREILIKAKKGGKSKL
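Purified P. pyralis luciferase, 10 nM final, with Km-level 10 uM D-luciferin and 10 uM ATP in 50 mM Tris acetate pH 7.5, 10 mM Mg acetate, 0.01% Tween-20, 0.05% BSA; 6-point qHTS titration about 60 µM downward; luminescence read.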
SMN2 splice up – SMN2 splice variant enhancement; actives 2.8% (n = 210,000); HEK293 SMN2-luciferase splicing reporter, luminescence, 30-36 h; Potency, µM (top dose mostly 46.1 µM), for inactives: at the highest dose activity change, positive = activation, most hits filed as activators; also: % of control where 0% means no effect; nearly all actives have a fitted effect of over 55% in size
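HEK293 cells carry an SMN2 minigene-luciferase reporter in which exon 7 inclusion puts luciferase in frame. Cells were seeded at 2000 cells/well, attached for 10-12 hours, then exposed to compounds for 30-36 hours at 37C before ONE-Glo luminescence.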
Active calls of the source: *; ? = inconclusive; · = no result shown; [ ] = another dose, or the depositor's remark. An excerpt weighted towards active compounds, which were near 7.5% of everything screened. Calls follow the shape of the dose curve; as a rule, active = well fitted curve in the direction sought with a large enough effect; inconclusive = small, poorly fitted or top-dose-only effect, or another doubt; inactive = no such curve, though single readings can be large; an effect the other way counts as inactive or inconclusive. Potency is read from the fitted curve at half-maximal effect.

SMILES	Rab9 promoter act	ELG1 genotoxic	NPC1 promoter act	FLuc modulator	SMN2 splice up
COc1ccc(C(=O)Nc2cc(OC)c(NC(=O)c3ccco3)cc2OC)cc1	4%	-20%	-4%	?	-19%
COCCN(C(=O)c1ccco1)c1nnc(-c2ccc(F)cc2)s1	?	10%	28%	?	?
O=C(CC(c1ccccc1O)N1CCCCC1)N1CCCCC1 (configuration not stated)	-4%	2%	-2%	-6%	-5%
c1ccc2[nH]c(-c3ccncc3)nc2c1	19%	5%	15%	?	·
O=C(O)c1cccc(NC(=O)c2cccc(NC(=O)C3CCCO3)c2)c1 (configuration not stated)	26%	0%	28%	3µM*	1%
CCc1ccccc1NC(=O)CN(c1cccc(OC)c1)S(C)(=O)=O	4%	-1%	0%	3%	15%
O=[N+]([O-])c1ccc(-c2cnc3ccccc3n2)cc1	?	?	3.2µM*	?	·
Cn1c(CSc2nc3ccccc3s2)nc2ccccc21	?	13µM*	?	11µM*	16µM*
Cc1ccc(NC(=S)N2CCCC(O)C2)cc1 (configuration not stated)	25%	?	3%	17µM*	?
CC(C)CSc1nnc2c3ccccc3n(C)c2n1	6%	?	18%	11µM*	·
O=[N+]([O-])c1cnc2nc(-c3ccncc3)nn2c1O	1%	-1%	0%	21µM*	-6%
CCN1CCN(Cc2c(O)ccc3c2O/C(=C\C=C\c2ccccc2)C3=O)CC1	7%	0%	6%	11µM*	-24%
COc1ccc(C(=O)N/C(=C/c2cccs2)c2nc3ccccc3[nH]2)cc1OC	-2%	3%	-2%	?	-27%
CCOC(=O)C1(Cc2cccc(OC)c2)CCCN(C(=O)CCc2cccnc2)C1 (configuration not stated)	?	?	16%	17µM*	·
Cc1nn(C)c(C)c1S(=O)(=O)NC1CCCC1	-2%	0%	-6%	0%	-9%
Cc1ccc(NC(=O)C2COc3ccccc3O2)nc1 (configuration not stated)	27%	10µM*	24%	13µM*	-6%
COc1ccc2c(c1)c(=O)oc1c(C)c(OCc3cc(C(=O)O)oc3C)ccc12	12%	?	-1%	11µM*	1%
Cc1ccc(-c2cc(C(=O)NCc3ccccn3)c3ccccc3n2)cc1C	23%	-4%	19%	1.5µM*	13µM*
O=c1c2ccccc2sc2ccc(Cl)cc12	21%	11%	26%	?	29%
Cc1noc(C)c1CSc1nc2ccccc2c(=O)n1-c1ccccc1	-33%	?	-24%	2%	?
Cc1ccc(/C=C(\C#N)C(=O)N2CCCC2)c(C)c1	-6%	?	-14%	15µM*	12%
COc1ccc2c(c1)-c1nc(NC(=O)c3ccc(C)cc3)sc1CC2	·	·	·	2.7µM*	12%
CCCCN(C(=O)Cc1cccs1)c1nnc(-c2cccnc2)s1	28%	16%	?	19µM*	20µM*
Cc1ccc(C)c(S(=O)(=O)/N=C2\C=C(NS(=O)(=O)c3ccccc3)C(=O)c3ccccc32)c1	1%	-23%	2%	?	·
CCOc1ccc(CNC(=O)c2cccc(NC(=O)N3CCSc4ncccc43)c2)cc1OC	·	·	·	-3%	·
SMILES	Rab9 promoter act	ELG1 genotoxic	NPC1 promoter act	FLuc modulator	SMN2 splice up
COc1ccc2c(C)cc(SCC(=O)c3ccc4c(c3)OCO4)nc2c1	7%	-7%	-1%	?	-11%
O=C(CSc1nccn1Cc1ccccc1)Nc1nc2ccccc2s1	·	·	·	17µM*	·
COc1ccccc1CCC(=O)NC1CCCN(c2ccc(C(F)(F)F)cn2)C1 (configuration not stated)	0%	-2%	1%	3%	·
CCOC(=O)c1ccc2c(c1)NCc1cccc(OC)c1O2	2.8µM*	?	2.5µM*	5.4µM*	·
CCOc1ccc(C2=CC(c3cccc(Br)c3)n3c(nc4ccccc43)N2)cc1Cl (configuration not stated)	·	·	·	13µM*	·
Cc1cccc(-c2cc(C(=O)Nc3cccnc3)c3ccccc3n2)c1	4%	-15%	-3%	15µM*	·
O=C(N/N=C1\CCc2ccccc21)c1ccccc1Cl	2.8µM*	18µM*	2.2µM*	11µM*	10µM*
Cn1c(=O)n(CC(=O)Nc2ccccc2)c2ccccc21	2%	0%	-1%	1%	-6%
CCCC(=O)c1ccc2c(c1)OCCO2	19%	20%	11%	?	17%
CC(C)C[C@@H]1NC(=O)[C@H](Cc2ccc(O)cc2)NC(=O)[C@H](CCC(N)=O)NC(=O)c2cc([N+](=O)[O-])cc(I)c2NCC[C@@H](C(N)=O)NC1=O	2%	1%	-4%	0%	18µM*
CCCn1c(/C=N/Nc2nc3ccccc3[nH]2)nc2ccccc21	-25%	?	-2%	13µM*	-29%
Cc1cc(SCC(=O)NCCCN2CCCC2=O)nc2ccccc12	-8%	1%	-9%	7%	·
Nc1nc(SCC(=O)NCCCN2CCOCC2)nc2sc3c(c12)CCC3	-4%	-4%	3%	-18%	5%
NS(=O)(=O)c1ccc(NC(=S)NC(=O)c2ccc3c(c2)OCO3)cc1	?	6%	14%	-2%	3%
CC(=O)Nc1ccc(-c2cc(-c3ccccc3)nc(-c3ccccc3)n2)cc1	-3%	17%	-1%	5%	4%[1.84 µM]
CCN(C(=O)COC(=O)c1cc(OC)ccc1Br)C1CCS(=O)(=O)C1 (configuration not stated)	·	1%	·	·	·
CCOc1ccccc1CNC(=O)CN1C(=O)CSc2ccc(S(=O)(=O)N3CCOCC3)cc21	0%	0%	-4%	0%	·
CCN1CCN(C(=O)NS(=O)(=O)c2ccc(C)cc2)CC1	1%	8%	0%	-1%	·
CC(C)(C)c1ccc(C(=O)COC(=O)CN2C(=O)NC3(CCCC3)C2=O)cc1	0%	5%	-3%	8.5µM*	·
C(/CCc1ccccc1)=N\n1cnnc1	2%	4%	1%	-2%	-4%
CCOCCCNC(=O)c1cc(=O)n(Cc2cccc(C)c2)c2ccccc12	0%	-4%	-6%	-5%	-5%
CC(=O)c1ccc(NC(=O)Nc2cccc3ccccc23)cc1	?	?	25%	?	·
COc1cc(OC)cc(C(=O)Nc2ccc3c(c2)n(C)c(=O)c(=O)n3C)c1	·	·	·	-6%	·
Cc1ccc(/C=N/NC(=O)c2cc(C)oc2C)o1	11%	4%	8%	?	-5%
N#Cc1cnn2cc(-c3ncc(C(F)(F)F)cc3Cl)cnc12	22%	1%	14%	0%	18%
O=[N+]([O-])c1ccc(-c2c(O)c3ccccc3c3nc4ccccc4nc23)cc1	2%	-8%	0%	-15%	-69%
CC(/C=N/NC(=O)c1cccs1)=C\c1ccco1	1.4µM*	9.2µM*	3.2µM*	6µM*	11µM*
